# Several values for one entry are separate records, joined by “and”; a condition that tells them apart may be missing. Identical values can stand only once. Among all 5,500 compounds or so, about 2,000 (36%) were called active. Roughly 18% stayed inconclusive and do not appear here. This is one part of the list. A number with no mark means an inactive call. Cut-off read from the data, not from the text of the source: active = normalized growth mostly below about 0.91 (no sharp cut-off); inconclusive = no clear call, values can overlap the other calls; inactive = mostly above about 0.92.
# Experiment: chemical genetic growth profiling, strain panel (AID 1159580);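 note: tested at 20 µM; growth read once vehicle control cultures reached saturation at 30 °C; 1 = growth at the plate median or of vehicle wells; lower values mean less growth of the strain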
# Settings: growth OD
# [1] = S. cerevisiae deletion strains, locus YAL013W, strain DEP1, hits give low values
# [2] = S. cerevisiae deletion strains, locus YDR150W, strain NUM1, hits give low values
# [3] = S. cerevisiae deletion strains, locus YGR078C, strain PAC10, hits give low values
# [4] = S. cerevisiae deletion strains, locus YJR075W, strain HOC1, hits give low values
# [5] = S. cerevisiae deletion strains, locus YMR263W, strain SAP30, hits give low values
# [6] = S. cerevisiae deletion strains, locus YNL128W, strain TEP1, hits give low values
# [7] = S. cerevisiae deletion strains, locus YPL055C, strain LGE1, hits give low values
# [8] = S. cerevisiae deletion strains, locus YPL241C, strain CIN2, hits give low values
compound,measurement,setting,value
CS(=N)(=O)CC[C@H](N)C(=O)O (some centres not stated),normalized growth,[1],0.995
same,normalized growth,"S. cerevisiae deletion strains, locus YAL040C, strain CLN3, hits give low values",0.993
same,normalized growth,"S. cerevisiae deletion strains, locus YCL061C, strain MRC1 (second series), hits give low values",0.997
same,normalized growth,[2],1.02
same,normalized growth,"S. cerevisiae deletion strains, locus YDR363W, strain ESC2, hits give low values",0.962
same,normalized growth,"S. cerevisiae deletion strains, locus YER002W, strain NOP16, hits give low values",1
same,normalized growth,[3],0.969
same,normalized growth,[4],1.01
same,normalized growth,[5],1.01
same,normalized growth,[6],0.991
same,normalized growth,"S. cerevisiae deletion strains, locus YNL175C, strain NOP13, hits give low values",0.989
same,normalized growth,"S. cerevisiae deletion strains, locus YNL197C, strain WHI3, hits give low values",0.983
same,normalized growth,"S. cerevisiae deletion strains, locus YNL224C, strain SQS1, hits give low values",0.999
same,normalized growth,"S. cerevisiae deletion strains, locus YOR083W, strain WHI5 (second series), hits give low values",0.989
same,normalized growth,[7],1
same,normalized growth,[8],1
N[C@@H](Cc1cc(I)c(Oc2cc(I)c(O)c(I)c2)c(I)c1)C(=O)O,normalized growth,[1],1.05
same,normalized growth,"S. cerevisiae deletion strains, locus YBR021W, strain FUR4, hits give low values",1.07
same,normalized growth,"S. cerevisiae deletion strains, locus YBR229C, strain ROT2, hits give low values",1.02
same,normalized growth,"S. cerevisiae deletion strains, locus YCL029C, strain bik1, hits give low values",1.22 [resistant] (active)
same,normalized growth,"S. cerevisiae deletion strains, locus YDL035C, strain GPR1, hits give low values",1.04
same,normalized growth,"S. cerevisiae deletion strains, locus YDL074C, strain BRE1, hits give low values",1.04
same,normalized growth,"S. cerevisiae deletion strains, locus YDL101C, strain DUN1, hits give low values",1.04
same,normalized growth,"S. cerevisiae deletion strains, locus YDL134C, strain PPH21, hits give low values",1.03
same,normalized growth,"S. cerevisiae deletion strains, locus YDL185W, strain tfp1, hits give low values",1.03
same,normalized growth,"S. cerevisiae deletion strains, locus YDL192W, strain arf1, hits give low values",1.12 [resistant] (active)
same,normalized growth,"S. cerevisiae deletion strains, locus YDR101C, strain arx1, hits give low values",1.04
same,normalized growth,[2],1.06
same,normalized growth,"S. cerevisiae deletion strains, locus YDR162C, strain NBP2, hits give low values",1.03
same,normalized growth,"S. cerevisiae deletion strains, locus YDR318W, strain mcm21, hits give low values",1
same,normalized growth,"S. cerevisiae deletion strains, locus YDR388W, hits give low values",1.09 [resistant] (active)
same,normalized growth,"S. cerevisiae deletion strains, locus YDR502C, strain sam2, hits give low values",1.05
same,normalized growth,"S. cerevisiae deletion strains, locus YEL061C, strain CIN8, hits give low values",1.05
same,normalized growth,"S. cerevisiae deletion strains, locus YER110C, hits give low values",1.1
same,normalized growth,"S. cerevisiae deletion strains, locus YER155C, strain BEM2, hits give low values",1.06
same,normalized growth,"S. cerevisiae deletion strains, locus YER167W, strain BCK2, hits give low values",1.01
same,normalized growth,"S. cerevisiae deletion strains, locus YGL078C, strain dbp3, hits give low values",1.01
same,normalized growth,"S. cerevisiae deletion strains, locus YGL086W, strain mad1, hits give low values",1
same,normalized growth,"S. cerevisiae deletion strains, locus YGL248W, strain PDE1, hits give low values",1.02
same,normalized growth,[3],1.03
same,normalized growth,"S. cerevisiae deletion strains, locus YGR135W, strain pre9, hits give low values",1.04
same,normalized growth,"S. cerevisiae deletion strains, locus YGR229C, strain SMI1, hits give low values",1.03
same,normalized growth,"S. cerevisiae deletion strains, locus YGR252W, strain gcn5, hits give low values",1.17
same,normalized growth,"S. cerevisiae deletion strains, locus YHR030C, strain SLT2, hits give low values",1.02
same,normalized growth,"S. cerevisiae deletion strains, locus YHR079C, strain IRE1 (second series), hits give low values",1.27 [resistant] (active)
same,normalized growth,"S. cerevisiae deletion strains, locus YHR079C, strain IRE1, hits give low values",1.05
same,normalized growth,"S. cerevisiae deletion strains, locus YHR094C, strain hxt1, hits give low values",1.04
same,normalized growth,"S. cerevisiae deletion strains, locus YHR129C, strain ARP1, hits give low values",1.04
same,normalized growth,"S. cerevisiae deletion strains, locus YHR200W, strain rpn10, hits give low values",1.19 [resistant] (active)
same,normalized growth,"S. cerevisiae deletion strains, locus YIL066C, strain RNR3, hits give low values",1.01
same,normalized growth,"S. cerevisiae deletion strains, locus YIL073C, strain SPO22, hits give low values",1.07
same,normalized growth,"S. cerevisiae deletion strains, locus YIL125W, strain kgd1, hits give low values",1.04
same,normalized growth,"S. cerevisiae deletion strains, locus YIR030C, strain dcg1, hits give low values",1.13 [resistant] (active)
same,normalized growth,"S. cerevisiae deletion strains, locus YJL095W, strain BCK1, hits give low values",0.994 and 1.02
same,normalized growth,"S. cerevisiae deletion strains, locus YJL134W, strain LCB3, hits give low values",1.03
same,normalized growth,"S. cerevisiae deletion strains, locus YJL168C, strain set2, hits give low values",1.1 [resistant] (active)
same,normalized growth,"S. cerevisiae deletion strains, locus YJL187C, strain SWE1 (second series), hits give low values",1.02
same,normalized growth,"S. cerevisiae deletion strains, locus YJR043C, strain POL32, hits give low values",1.04
same,normalized growth,"S. cerevisiae deletion strains, locus YJR066W, strain TOR1, hits give low values",0.978
same,normalized growth,[4],1.05
same,normalized growth,"S. cerevisiae deletion strains, locus YKL009W, strain mrt4, hits give low values",0.928
same,normalized growth,"S. cerevisiae deletion strains, locus YKL068W, hits give low values",0.963
same,normalized growth,"S. cerevisiae deletion strains, locus YKL085W, strain MDH1 (second series), hits give low values",0.995
same,normalized growth,"S. cerevisiae deletion strains, locus YKL085W, strain MDH1, hits give low values",0.995
same,normalized growth,"S. cerevisiae deletion strains, locus YKL190W, strain CNB1, hits give low values",1.04
same,normalized growth,"S. cerevisiae deletion strains, locus YKR001C, strain vps1, hits give low values",0.953
same,normalized growth,"S. cerevisiae deletion strains, locus YLR039C, strain RIC1, hits give low values",1.04
same,normalized growth,"S. cerevisiae deletion strains, locus YLR058C, strain SHM2, hits give low values",1.03
same,normalized growth,"S. cerevisiae deletion strains, locus YLR102C, strain apc9, hits give low values",1.09 [resistant] (active)
same,normalized growth,"S. cerevisiae deletion strains, locus YLR113W, strain HOG1, hits give low values",1.01
same,normalized growth,"S. cerevisiae deletion strains, locus YLR262C, strain YPT6, hits give low values",1.06
same,normalized growth,"S. cerevisiae deletion strains, locus YLR268W, strain sec22, hits give low values",1.05
same,normalized growth,"S. cerevisiae deletion strains, locus YLR330W, strain CHS5, hits give low values",1.13 [resistant] (active)
same,normalized growth,"S. cerevisiae deletion strains, locus YLR342W, strain FKS1 (second series), hits give low values",0.998
same,normalized growth,"S. cerevisiae deletion strains, locus YLR371W, strain rom2, hits give low values",1.2 [resistant] (active)
same,normalized growth,"S. cerevisiae deletion strains, locus YLR418C, strain cdc73, hits give low values",0.998
same,normalized growth,"S. cerevisiae deletion strains, locus YML016C, strain PPZ1, hits give low values",1.02
same,normalized growth,"S. cerevisiae deletion strains, locus YML032C, strain rad52, hits give low values",1.03
same,normalized growth,"S. cerevisiae deletion strains, locus YML124C, strain tub3, hits give low values",1.06
same,normalized growth,"S. cerevisiae deletion strains, locus YMR078C, strain ctf18, hits give low values",1.16 [resistant] (active)
same,normalized growth,"S. cerevisiae deletion strains, locus YMR223W, strain ubp8, hits give low values",1.25 [resistant] (active)
same,normalized growth,[5],1.06
same,normalized growth,"S. cerevisiae deletion strains, locus YMR307W, strain GAS1, hits give low values",1.05
same,normalized growth,"S. cerevisiae deletion strains, locus YNL067W, strain RPL9B, hits give low values",1.02
same,normalized growth,[6],1.05
same,normalized growth,"S. cerevisiae deletion strains, locus YNL153C, strain GIM3, hits give low values",1.02
same,normalized growth,"S. cerevisiae deletion strains, locus YNL183C, strain NPR1, hits give low values",0.945
same,normalized growth,"S. cerevisiae deletion strains, locus YNL233W, strain BNI4, hits give low values",1.03
same,normalized growth,"S. cerevisiae deletion strains, locus YNL250W, strain rad50, hits give low values",1.04
same,normalized growth,"S. cerevisiae deletion strains, locus YNL271C, strain bni1, hits give low values",1
same,normalized growth,"S. cerevisiae deletion strains, locus YNL298W, strain CLA4, hits give low values",1.03
same,normalized growth,"S. cerevisiae deletion strains, locus YNL307C, strain MCK1, hits give low values",0.851 (active)
same,normalized growth,"S. cerevisiae deletion strains, locus YNL322C, strain KRE1, hits give low values",1.05
same,normalized growth,"S. cerevisiae deletion strains, locus YNR052C, strain pop2, hits give low values",1.24 [resistant] (active)
same,normalized growth,"S. cerevisiae deletion strains, locus YOL006C, strain TOP1, hits give low values",1.02
same,normalized growth,"S. cerevisiae deletion strains, locus YOL012C, strain htz1",1.11
same,normalized growth,"S. cerevisiae deletion strains, locus YOL147C, strain pex11, hits give low values",1.08 [resistant] (active)
same,normalized growth,"S. cerevisiae deletion strains, locus YOR061W, strain CKA2, hits give low values",1.03
same,normalized growth,"S. cerevisiae deletion strains, locus YOR069W, strain VPS5, hits give low values",1.03
same,normalized growth,"S. cerevisiae deletion strains, locus YOR144C, strain elg1, hits give low values",1.2 [resistant] (active)
same,normalized growth,"S. cerevisiae deletion strains, locus YOR184W, strain ser1, hits give low values",1.01
same,normalized growth,"S. cerevisiae deletion strains, locus YOR231W, strain MKK1, hits give low values",1.02
same,normalized growth,"S. cerevisiae deletion strains, locus YOR316C, strain cot1, hits give low values",1.22 [resistant] (active)
same,normalized growth,[7],1.03
same,normalized growth,[8],1.05
same,normalized growth,"S. cerevisiae deletion strains, locus YPL256C, strain CLN2, hits give low values",1.06
same,normalized growth,"S. cerevisiae deletion strains, locus YPR119W, strain clb2, hits give low values",1.06
same,normalized growth,"S. cerevisiae deletion strains, locus YPR141C, strain kar3, hits give low values",1.23 [resistant] (active)
same,normalized growth,"S. cerevisiae deletion strains, locus YPR163C, strain tif3, hits give low values",1.14 [resistant] (active)
same,normalized growth,"S. cerevisiae deletion strains, locus YPR167C, strain met16, hits give low values",1.17 [resistant] (active)
same,normalized growth,"S. cerevisiae deletion strains, strain wtn01, hits give low values",1.02
same,normalized growth,"S. cerevisiae strains, strain wild type, hits give low values",1.04

# Reference: PubChem BioAssay AID1159580 (chemical genetic matrix, 2015)
